The supplement of paper PMC13380429
Unmarked numbers belong to inactive results.

System: Vero E6 infected with SARS-CoV-2
Assay: inhibition of SARS-CoV-2 cytopathic effect; higher = more antiviral protection, active = above 15
Conditions: 48 h

| Structure (SMILES) | inhibition of SARS-CoV-2 cytopathic effect (1 nM) | inhibition of SARS-CoV-2 cytopathic effect (8.33 nM) | inhibition of SARS-CoV-2 cytopathic effect (100 nM) | inhibition of SARS-CoV-2 cytopathic effect (833.33 nM) | inhibition of SARS-CoV-2 cytopathic effect (10000 nM) |
| --- | --- | --- | --- | --- | --- |
| C#Cc1cccc2c1c(C(=O)c1ccc(Cn3c(C)nc4cnccc43)c(F)c1)cn2C(=O)N(C)C | -0.44% | -1.26% | 0.63% | -0.09% | -1.98% |
| O=C(Nc1cnn2ccc(N3CCC[C@@H]3c3cc(F)ccc3F)nc12)N1CC[C@H](O)C1 [larotrectinib] | 1.44% | 4.14% | 3.48% | -0.49% | 2.41% |
| Cc1cc(-n2c(=O)[nH]c(=O)n(C)c2=O)ccc1Oc1ccc(SC(F)(F)F)cc1 [toltrazuril] | 1.91% | -0.85% | 1.02% | -10.3% | -0.06% |
| NCc1cc(O)no1 [muscimol] | -0.61% | 0.05% | 2.35% | 0.14% | 0.49% |
| O=C1C(=O)N(Cc2ccc(Cl)c(Cl)c2)c2ccccc21 [apoptosis-activator-II] | 1.74% | -0.59% | -1.07% | -3.55% | -3.11% |
| CC(C)Nc1nc2cc(Cl)c(Cl)cc2n1[C@H]1O[C@@H](CO)[C@H](O)[C@@H]1O [maribavir] | 2% | -0.5% | 0.22% | -0.76% | -2.15% |
| O[C@H]1CC[C@H](Nc2ncc3nc(Nc4c(F)cc(F)cc4F)n([C@H]4CCOC4)c3n2)CC1 | 1.66% | 2.79% | 0.98% | -0.04% | -3.68% |
| CCCCCCCCCCCC1=C(O)C(=O)C=C(O)C1=O [embelin] | 0.27% | -0.22% | -1.48% | -2.76% | -6.88% |
| O=C(O)c1cccnc1 [niacin] | 1.07% | 0.1% | 0.52% | 0.71% | 4.53% |
| COCCOCCOc1ccc(C2=N[C@@](C)(C(=O)O)CS2)c(O)c1 | -1.16% | 1.76% | 1.19% | 1.75% | 2.16% |
| COc1ccc(-n2nc(CCC(=O)N(C)O)cc2-c2ccc(Cl)cc2)cc1 [tepoxalin] | 0.7% | -1.58% | 0.1% | 1.81% | -0.4% |
| O=C(C(c1ccccc1)c1ccccc1)N1CCN(CC(O)COc2cccc3ncccc23)CC1 (stereo not given) [dofequidar] | -0.98% | 4.84% | -1.1% | -0.87% | 1.44% |
| C[C@@H](C1=C(CCN(C)C)Cc2ccccc21)c1ccccn1 (racemic) [dimetindene] | -0.06% | 0.69% | 0.085% | 1.68% | 1.16% |
| O=C(O)CCCCCCCC(=O)O [azelaic-acid] | 24.2% (active) | 0.49% | -0.06% | 0.7% | -3.28% |
| CN1CCC[C@@H]1Cc1c[nH]c2ccc(CCS(=O)(=O)c3ccccc3)cc12 [eletriptan] | -0.44% | 1.24% | 2.14% | -1.16% | -2.89% |
| CC(=O)c1ccc(S(=O)(=O)NC(=O)NC2CCCCC2)cc1 [acetohexamide] | -0.51% | -0.35% | -0.58% | 0.37% | -0.22% |
| C[C@H]1O[C@@H](O[C@H]2CC[C@@]3(C)[C@H](CC[C@@H]4[C@@H]3C[C@@H](O)[C@]3(C)[C@@H](C5=CC(=O)OC5)CC[C@]43O)C2)C[C@H](O)[C@@H]1O[C@H]1C[C@H](O)[C@H](O[C@H]2C[C@H](O)[C@H](O[C@@H]3O[C@H](CO)[C@@H](O)[C@H](O)[C@H]3O)[C@@H](C)O2)[C@@H](C)O1 [deslanoside] | -1.34% | -4.74% | -14.1% | -18.9% | -20.6% |
